# Assay results: PubChem BioAssay (NCI)
# This is part of a sample that, as a whole, favours compounds with a hit. Of some 83,000 tested, about 20% had one in any assay.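 The endpoint reported here, percent growth, reads 100 for growth as untreated, 0 for no net growth and -100 for all cells dead.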 A number with no mark means an inactive call. Calls of active or inactive are those of the source. How the source made its calls: active means growth percent below 10; inactive means the rest.
# How the values were obtained:
# Experiment in all cases: NCI-60 one-dose screen, 48 h (100 = growth as untreated, 0 = no growth, -100 = all killed)
# Conditions in all cases: 10 µM unless noted
# NCI-H226 lung = test system: NCI-H226 lung
# NCI-H322M lung = test system: NCI-H322M lung
# HOP-62 NSCLC = test system: HOP-62 NSCLC
# NCI-H460 lung = test system: NCI-H460 lung
# HOP-92 NSCLC = test system: HOP-92 NSCLC
# NCI-H522 lung = test system: NCI-H522 lung
# A549/ATCC NSCLC = test system: A549/ATCC NSCLC
# 786-0 renal = test system: 786-0 renal
# COLO 205 colon = test system: COLO 205 colon
# DU-145 prostate = test system: DU-145 prostate
Compound,growth (NCI-H226 lung),growth (NCI-H322M lung),growth (HOP-62 NSCLC),growth (NCI-H460 lung),growth (HOP-92 NSCLC),growth (NCI-H522 lung),growth (A549/ATCC NSCLC),growth (786-0 renal),growth (COLO 205 colon),growth (DU-145 prostate)
COC(=O)C(C)NS(=O)(=O)/N=C1\NC(=O)NC1=C(Cl)Cl (stereo not given),106%,102%,111%,113%,107%,101%,105%,103%,115%,109%
Cc1ccc(CNS(=O)(=O)/N=C2\NC(=O)NC2=C(Cl)Cl)cc1,79.1%,99.9%,46.2%,75.3%,-1.1% (active),36.8%,99.2%,36.6%,113%,32.6%
COc1ccc(NC2=CC(=O)C(C)=C(C)C2=O)cc1,97.2%,103%,99.7%,99.6%,172%,82.5%,97.3%,90.5%,107%,105%
Cc1sc2c(c1C)c(=O)nc1c(-c3nc(-c4ccc(F)cc4)no3)n[nH]n12,93.1%,103%,91.8%,107%,91.2%,100%,106%,99.4%,119%,109%
C=CCn1c(SCC(=O)c2ccc(Br)cc2)nnc1-c1c[nH]c2ccccc12,90.1%,99.5%,103%,106%,91.4%,96.3%,103%,98.6%,108%,106%
Cc1cccc2sc(/N=C(\N)C(Br)Br)nc12,42.8%,48.8%,67%,1.4% (active),47.6%,-76% (active),37.4%,31.6%,27%,4.67% (active)
CS(=O)(=O)c1ccc(-c2nc3ccccn3c2/C=N/Nc2nc(-c3ccc(Cl)cc3)cs2)cc1,108%,111%,109%,102%,96.4%,96.2%,98.2%,79.8%,112%,106%
COc1ccc(/C=N/NC(=O)c2[nH]c3ccc(Br)cc3c2-c2ccccc2)o1,49.7%,44.2%,47.6%,0.221% (active),33.2%,-54.6% (active),30.4%,13.3%,-47.8% (active),20%
COc1cc(/C=C/C(=O)c2cc(OC)c(OC)c(OC)c2)ccc1Oc1nc(NCCO)nc(N2CCOCC2)n1,-1.45% (active),24%,1.11% (active),-51.6% (active),13.5%,-11.1% (active),6.84% (active),-5.28% (active),3.69% (active),12.6%
COC(=O)c1ccc(NC(=S)N2CCc3ccc([N+](=O)[O-])cc3C2)cc1O,100%,101%,91.3%,114%,99.7%,99%,106%,109%,105%,112%
COc1ccc(-c2cc(C(=O)N=Nc3c(O)[nH]c4ccccc34)c3ccccc3n2)cc1OC,86.2%,89.7%,93.2%,99%,89.5%,90.2%,95.7%,104%,98.3%,104%
Cn1ccnc1C(=O)/C=C/c1ccc(NC(=O)Nc2ccc(Cl)cc2)cc1,81.9%,95.1%,94.8%,59.6%,104%,78.2%,86.8%,56.8%,95.9%,75.7%
Oc1c(Cl)cc(Cl)c2ccc(CN3CCCCC3)nc12,48.6%,37.9%,48.1%,22.2%,48.6%,34%,44.7%,36.1%,79.9%,44%
O=C1Nc2ccc(Cl)cc2/C1=C/c1ccc(OCC(=O)c2ccc(Br)cc2)cc1,78.7%,84.7%,68.4%,94.7%,72%,95.9%,102%,103%,98.5%,103%
